In PubChem BioAssay (NCI):
Values joined by “and” are separate entries in the source; they are usually repeats but may differ in a detail not shown here. Equal values may be shown once. Compounds without any hit were thinned out: in the full panel of roughly 83,000, 20% have a hit.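 For each line, cells grew in 96-well plates with the test compound present at a single concentration for 48 hours.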 Active and inactive are the calls of the source. The calls were made as follows: active = growth percent below 10; inactive = the rest.

tested on: MDA-MB-468 breast; assay: NCI-60 one-dose screen, 48 h (100 = growth as untreated, 0 = no growth, -100 = all killed); settings: 10 µM unless noted

| SMILES | growth |
| --- | --- |
| CC1(C)[C@H](O)[C@H](F)C[C@@]2(C)Oc3ccc(C(=O)Nc4ccc5c(c4)NC(=O)C54CCN(CCCCC#N)CC4)cc3C[C@H]12 | 7.2% (active) |
| O=[N+]([O-])c1ccc(P(=O)(O)O)cc1 | 102% (inactive) |
| NC1CCc2cc(O)c(O)cc2C1 (configuration not stated) | 66% (inactive) |
| C[C@]12CC[C@@H](OC(=O)N(CCCl)N=O)C[C@@H]1CC[C@@H]1[C@@H]2CC[C@]2(C)C(=O)CC[C@@H]12 | -31.4% (active) |
| C/C(Cc1ccc(Cl)cc1)=C(\c1ccc(OCCN2CCOCC2)cc1)c1ccc(OC(=O)Cc2ccccc2)cc1 | 88.7% (inactive) |
| O=[N+]([O-])c1ccccc1N1CCNCC1 | 113% (inactive) |
| Cc1ccc(N)cc1[As]=[As]c1cc(N)ccc1C (configuration not stated) | -92.9% (active) |
| COc1cccc2c1c(C(=O)c1ccco1)cn2Cc1ccc(F)cc1 | 103% (inactive) |
| CCCCCCCCOC(=O)CCN1CC1 | 100% (inactive) |
| ClCCN(CCCl)c1ccc(-n2cnc3c(Cl)ncnc32)cc1 | -43.5% (active) |
| Cc1ccc(C(=O)NCCCOc2ccc(N)cc2Cl)cc1S(=O)(=O)F | 84.6% (inactive) |
| CCCCCCCCCCCCOc1ccc(C(=O)Oc2ccc(CSP3(=O)OCC4OC(n5cnc6c(N)ncnc65)C(F)C4OP(=O)(O)OCC4OC(n5ccc(=O)[nH]c5=O)C(F)C4O3)cc2)cc1 (configuration not stated) | 108% (inactive) |
| Clc1ccc2nnnn2n1 | 35.6% (inactive) |
| CN1C(=O)C23CC4(C56CC78SSC(CO)(C(=O)N7C5Nc5ccccc56)N(C)C8=O)c5ccccc5NC4N2C(=O)C1(CO)SS3 (configuration not stated) | -81.7% (active) |
| Oc1ccc2c3c1OC1[C@@H](O)CC[C@@]4(O)[C@@H](C2)N(CC2CCC2)CC[C@]314 (some centres not stated) | 99.8% (inactive) |
| N[C@@H](CCC(=O)CCl)C(=O)O | 102% [20 µM] (inactive) |
| COP(=S)(N1CC1)N1CC1 | 110% (inactive) |
| C#CC1(O)CCC(C(C)(C)C)CC1 (configuration not stated) | 122% (inactive) |
| CC(C)OC(=O)[C@H](C)NP(=O)(Oc1ccccc1)C1CCCN(O)C1=O (some centres not stated) | 96.9% (inactive) |

| SMILES | growth |
| --- | --- |
| O=C(O)C(O)c1ccc(Cl)cc1 (configuration not stated) | 84.9% (inactive) and 112% (inactive) |
| C[C@@H]1CCC2[C@@H](C)[C@H](OC(=O)CCC(=O)NCCNC(=O)Cc3cc(=O)oc4cc(N(C)C)ccc34)O[C@@H]3O[C@]4(C)CC[C@@H]1C23OO4 (some centres not stated) | 63.7% (inactive) |
| COc1ccc(OC)c(/C=C(/C)[N+](=O)[O-])c1 | -40.8% (active) |
| O=C(O)c1cc(Cc2ccc(O)c(C(=O)O)c2)ccc1O (tested in a mixture with another compound) | -46.8% (active) |
| CC[C@H](C)[C@H](NC(=O)[C@H]1CCCCN1C)C(=O)N(C)[C@H](CC(=O)c1nc(C(=O)N[C@@H](Cc2ccccc2)C[C@H](C)C(=O)O)cs1)C(C)C | 62.3% (inactive) |
| C/C(=C\C(=O)O[C@H]1[C@@H]2[C@H](C)CC[C@H]2[C@]2(C)O[C@@]1(C1CCCCC1)C[C@H]2OC(=O)CO)c1ccccc1 | 28% (inactive) |
| Cc1cnc(/C=C/C(=O)O)cc1-c1cc2c(cc1C)C(C)(C)CCC2(C)C | 95.4% (inactive) |
| COc1cc(/C=N/C2=C(C#N)C(c3ccco3)c3c(c4cc(C)ccc4oc3=O)O2)cc(OC)c1OC (configuration not stated) | 109% (inactive) |
| O=C1N[C@@H]2[C@@H](O)[C@@H](O)[C@H](O)C[C@H]2c2cc3c(c(O)c21)OCO3 | -45.8% (active) |
| CCCC1CCCCC12C(=O)NC(=O)NC2=O (configuration not stated) | 113% (inactive) |
| C1CNC2CCCC2C1 (configuration not stated) | 97.4% (inactive) |
| CCOC(=O)c1cnc(SCc2ccc(Cl)c(Cl)c2)nc1N1CC1 | -3.19% (active) |
| CCC(Br)(CC)C(=O)NC(N)=O | 97.7% (inactive) |
| CC(=O)O[C@H]1CC[C@H]2[C@@H]3CC=C4c5nc(-c6ccccc6)sc5CC[C@]4(C)[C@H]3CC[C@]12C | 57.2% (inactive) |
| CCCCCCCCCCCC1CCCC(C)N1 (configuration not stated) | 73.3% (inactive) |
| C=CC[PH+](c1ccccc1)c1ccccc1.C=CC[PH+](c1ccccc1)c1ccccc1.[Pt+2].[S-]c1nc2ccccc2[nH]1.[S-]c1nc2ccccc2[nH]1 | -14% (active) |
| CCn1cnc2c(Nc3cccc(Cl)c3)nc(N[C@@H]3CCCC[C@@H]3N)nc21 | -22% (active) |
| COc1ccc(C(=O)c2sc3nc4c(cc3c2N)N2CCC4CC2)cc1OC | 72.2% (inactive) |
